BAZ2B inh: inhibitors of human BAZ2B bromodomain. Potency, µM (titrated, usually from 114 µM), without a hit: at the highest dose activity change, negative = inhibition, most hits filed as inhibitors. actives 4.4% (n = 360,000). AlphaScreen BAZ2B-H3K14Ac peptide displacement. Q9UIF8; further: on the % scale 0 is the no-effect control and ±100 the full control effect; nearly all actives have a fitted effect of over 60% in size
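In this displacement format the biotinylated H3(5-23) peptide acetylated at Lys14 serves as ligand at 50 nM, with BAZ2B at 50 nM in PBS pH 7.4 containing 0.01% Tween-20. Donor and acceptor beads are 10 ug/mL final.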
G9a block: G9a (human) methyltransferase inhibition. G9a H3K9 monomethylation, AlphaScreen, 2 h. AID 504332. Q96KQ7. Potency, µM (titrated, usually from 102 µM), inactives show top-dose activity, negative = inhibition, actives largely listed as inhibitors. actives 8.8% (n = 350,000); further: on the % scale 0 is the no-effect control and ±100 the full control effect; nearly all actives have a fitted effect of over 75% in size
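G9a (20 nM) was preincubated 15 min with compound, then reacted 2 h at room temperature with 500 nM biotin-H3K9 peptide and 20 µM SAM. Monomethyl-H3K9 detected by AlphaScreen using anti-H3K9me1 antibody.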
VDR inh: vitamin D3 receptor (human) inhibition; VDR-SRC2-3 peptide fluorescence polarization, 2 h; Potency, µM, without a hit: max response, negative = inhibition, hits mostly inhibitors; actives 0.93% (n = 400,000); further: on the % scale 0 is the no-effect control and ±100 the full control effect
Target sequence (P11473 whole entry, looked up): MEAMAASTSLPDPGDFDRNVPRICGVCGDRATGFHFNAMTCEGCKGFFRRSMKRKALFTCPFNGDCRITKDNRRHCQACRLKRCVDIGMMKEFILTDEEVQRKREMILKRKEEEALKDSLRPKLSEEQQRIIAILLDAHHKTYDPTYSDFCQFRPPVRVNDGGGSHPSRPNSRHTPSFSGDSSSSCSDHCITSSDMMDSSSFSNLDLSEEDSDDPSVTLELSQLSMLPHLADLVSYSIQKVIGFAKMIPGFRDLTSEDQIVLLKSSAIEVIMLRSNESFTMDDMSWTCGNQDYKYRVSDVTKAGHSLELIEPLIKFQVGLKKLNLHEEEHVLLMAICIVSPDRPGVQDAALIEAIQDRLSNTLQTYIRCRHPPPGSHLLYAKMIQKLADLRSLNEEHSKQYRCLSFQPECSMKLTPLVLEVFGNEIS
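Measured by FP: displacement of SRC2-3 coactivator peptide from VDR by library compounds, following a two-hour ambient incubation.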
PLK1 PBD block: blocks phosphopeptide binding to human PLK1 polo-box domain; Potency, µM, for inactives: max response, negative = inhibition, most hits filed as inhibitors; P53350; AID 720504; actives 2.8% (n = 360,000); Plk1 PBD binding of FITC phosphopeptide, fluorescence polarization; further: series mostly up to about 57 µM; on the % scale 0 is the no-effect control and ±100 the full control effect; nearly all actives have a fitted effect of over 65% in size
JMJD2A Tudor: inhibitors of human JMJD2A Tudor domain | O75164 | AlphaScreen JMJD2A-Tudor / H3K4me3 peptide binding | Potency, µM (titrated, usually from 114 µM), for the others: top-dose activity change, negative = inhibition, most hits filed as inhibitors | actives 4.4% (n = 390,000); further: on the % scale 0 is the no-effect control and ±100 the full control effect; nearly all actives have a fitted effect of over 50% in size
HP1b binding inh: blocks HP1-beta chromodomain binding to methylated histone tails; actives 0.56% (n = 390,000); AID 540317; AlphaScreen HP1-beta / biotin-H3K9me3 peptide binding; Potency, µM (doses to about 114 µM), for inactives: at the top dose activity change, negative = inhibition, hits mostly inhibitors; P83916; further: nearly all actives have a fitted effect of over 70% in size
Target sequence (P83916 whole entry, looked up): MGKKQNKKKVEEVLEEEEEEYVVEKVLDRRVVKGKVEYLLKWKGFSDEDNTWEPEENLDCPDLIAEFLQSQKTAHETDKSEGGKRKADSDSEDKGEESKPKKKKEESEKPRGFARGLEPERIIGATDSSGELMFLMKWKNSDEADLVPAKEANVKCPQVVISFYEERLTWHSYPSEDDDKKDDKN
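Compound inhibition of the preformed complex between 50 nM HP1-beta and 50 nM biotinylated H3K9me3 peptide was read by AlphaScreen. Buffer was PBS pH 7.4 with 0.01% Tween-20. Incubations ran 30 min at room temperature, with 10 ug/mL donor/acceptor beads.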
* = called active by the depositor; ? = inconclusive; . = no result shown; [ ] = another dose, or the depositor's remark. Most compounds without a hit are left out; they make up all but 11% or so of the library. The call rests on the fitted dose curve; in most records, active means well fitted curve in the direction sought with a large enough effect; inconclusive means small, poorly fitted or top-dose-only effect, or another doubt; inactive means no such curve, though single readings can be large; an effect the other way counts as inactive or inconclusive. Potency means the concentration at half of the fitted maximal effect.

SMILES | BAZ2B inh | G9a block | VDR inh | PLK1 PBD block | JMJD2A Tudor | HP1b binding inh
CCCCCCCC1=CC2=C(Cl)C(=O)C(C)(OC(C)=O)C(=O)C2=CO1 (stereo unspecified) | . | . | 50µM* | . | . | .
CC(=O)Nc1nc2ccccc2n1CCN(C)C | -37% | 40µM* | -8% | -1% | 40µM* | -4%
C[C@H](NC(=O)[C@@H](Cc1c[nH]c2ccccc12)NC(=O)[C@@H](N)Cc1cnc[nH]1)C(=O)N[C@@H](Cc1c[nH]c2ccccc12)C(=O)N[C@H](Cc1ccccc1)C(=O)N[C@@H](CCCCN)C(N)=O | . | . | 6% | . | . | .
CCOC(=O)C1CCN(c2cc(C)nc3c(-c4ccccc4OC)c(C)nn23)CC1 | 14% | 3%[59 µM] | 2% | . | 9% | 47%
CC(C)OCCCNS(=O)(=O)c1ccc2ccccc2c1 | 10% | 10%[59 µM] | 8% | -2% | -16% | 25%
COc1ccc(N2CCN(C(=O)COC(=O)c3ccc(-n4nc(C)cc4C)cc3)CC2)cc1 | -24% | ? | -2% | -9% | -19% | 18%
COc1cc(OC)c2c(C)cc(=O)oc2c1C(CCN1CCN(c2ccccc2)CC1)c1ccc2c(c1)OCO2 (stereo unspecified) | 25µM* | -5%[12.7 µM] | -18% | -20% | 28µM* | ?
Fc1ccc(/C=N/n2c(-c3cccs3)n[nH]c2=S)cc1 | -35% | 1.1µM* | -16% | ? | 32µM* | -25%
COc1ccc(OC)c(/C=C/C(=O)c2ccc3c(c2)OCCO3)c1 | ? | 6% | ? | -5% | -10% | 46%
Cc1ccc(/C=C/C(=O)OCC(=O)Nc2ccc3[nH]c(=O)[nH]c3c2)o1 | 6% | 40µM* | -4% | 0% | -16% | 16%
O=C1C(Cl)=C(N2CCOCC2)C(=O)N1c1ccc(Br)cc1 | 6% | 45µM* | ? | ? | -20% | 54%
N#C/C(=C/c1ccc(O)c(O)c1)c1nc2ccccc2[nH]1 | 7.9µM* | 11µM* | 5% | 20% | 28µM* | ?
O=C1CN(c2nc(-c3cccnc3)nc3scc(-c4ccccc4)c23)CCN1 | -29% | 40µM* | -1% | 3% | 1% | 36%
COc1ccccc1-n1cnnc1SCC(=O)Nc1cccc(S(N)(=O)=O)c1 | 28% | 3% | 9% | 5% | -11% | 23%
Cn1c(=O)n(C)c2cc(NC(=O)CSc3nnc(-c4ccccc4O)n3-c3ccccc3)ccc21 | 50µM* | -7%[12.7 µM] | 7% | 0% | -14% | 20%
COCCSc1ccccc1C(=O)NCCc1ccccc1 | -2% | 18µM* | -2% | -11% | -8% | 30%
COc1ccccc1NC(=O)COC(=O)c1cc2c(s1)CCC2 | 56µM* | 45µM* | 5% | ? | 50µM* | ?
CC(C)(C)SCCNS(=O)(=O)c1ccc(Cl)cc1 | -1% | 36%[12.7 µM] | ? | ? | 18µM* | -14%
O=[N+]([O-])c1cccc(CNc2ccc3c(c2)CCC3)c1 | 20µM* | 13µM* | -18% | 0% | 1.4µM* | 40µM*
C#CCCCCCCC#CCN(C)C | ? | 28µM* | -18% | -12% | 1.8µM* | ?
CCCCC/C=C\C/C=C\C/C=C\CCCCCCC(=O)NCC(=O)O | . | . | -2% | . | . | .
COC(=O)C1=C(C)N(Cc2ccccc2)C(=NCC(C)C)N[C@H]1c1cccc(C(F)(F)F)c1 | . | . | 7% | -4% | 35µM* | 13%
C=C(c1ccccc1)c1ccc(N(C)C)cc1 | ? | 17%[2.33 µM] | -5% | -12% | 45µM* | ?
O=C(/C(N=Nc1cccc([N+](=O)[O-])c1)=C(/O)c1ccc(Br)cc1)C(F)(F)F | 25µM* | 40µM* | . | . | . | .
CC(=O)Nc1ccc(S(=O)(=O)NNc2ccc([N+](=O)[O-])cc2)cc1 | 50µM* | 1.3µM* | 89µM* | ? | 6.3µM* | ?
SMILES | BAZ2B inh | G9a block | VDR inh | PLK1 PBD block | JMJD2A Tudor | HP1b binding inh
O=C(CSc1nnc(NC(=O)c2ccccc2F)s1)NCC1CCCO1 (stereo unspecified) | -5% | 14µM* | -14% | ? | ? | 10%
NC(=O)C1CCCN(CCc2ccccc2)C1 (stereo unspecified) | -3% | 1%[59 µM] | 10% | -4% | -17% | 23%
O=C(CCCn1cncn1)N1CCCC(Nc2ccc(F)cc2)C1 (stereo unspecified) | -13% | ? | -20% | 0% | -7% | 27%
Cc1ccc(C(C)C)c(OCC(=O)N2CCN(c3ncccn3)CC2)c1 | -5% | ? | ? | 0% | -11% | 21%
CCOC(=O)c1c(S(=O)(=O)NCC(=O)Nc2cccc(CC)c2)c(C)n(C)c1C | -12% | 3%[59 µM] | 14% | . | -9% | 15%
COCCn1c(=O)cnc2cnc(Oc3ccccc3)nc21 | . | 4%[0.501 µM] | 7% | . | . | .
COCC(=O)N/N=C/c1c(C)[nH]n(-c2ccccc2)c1=O | 22% | 9% | -18% | -11% | 79µM* | 21%
COc1ccc(-c2nnc(SCC(=O)NCc3ccc(C)cc3)nc2-c2ccc(OC)c(OC)c2)cc1OC | -25% | -34%[59 µM] | 8% | . | -29% | 11%
CCOc1ccc(CC(=O)NC2CC(=O)N(c3cccc(F)c3)C2)cc1 (stereo unspecified) | -11% | -5%[59 µM] | -4% | . | -6% | -4%
COc1ccc(-n2c(-c3cc(-c4ccccc4)sc3N)n[nH]c2=S)cc1 | -17% | 1% | -3% | -1% | -15% | 36%
CN(C)c1ccc(-c2cc(NCc3cccnc3)ncn2)cc1 | . | . | -3% | . | . | .
CC(C1CC2CCC1C2)n1c(-c2cccs2)n[nH]c1=S (stereo unspecified) | ? | ? | -12% | -8% | ? | 12%
Cc1ccc(C)c(OCC(=O)NNC(=O)CCN2CCN(c3ccccc3)CC2)c1 | 1% | -14%[12.7 µM] | 1% | -5% | -19% | 23%
Cc1[nH]n(-c2ccccc2)c(=O)c1C=Nc1ccc(S(=O)(=O)N(C)C)cc1 | -36% | 2%[59 µM] | -8% | -4% | 1%[57.1 µM] | 15%
CCc1cc(=O)oc2cc(C)c(CN3CCCC3)c(O)c12 | 18µM* | 45µM* | -14% | ? | 20µM* | -51%
CC(=O)Nc1ccc(S(=O)(=O)Nc2ccc3c(c2)n(C)c(=O)n3C)c(C)c1 | 50µM* | 14% | -11% | -7% | -12% | -4%
COc1ccc2c(c1)C(=O)C(=O)N2 | ? | -10%[59 µM] | -20% | -23% | -2%[57.1 µM] | 31%
Oc1ccccc1C1=NC(c2ccccc2)NC(c2ccccc2)C1 (stereo unspecified) | . | . | . | -10% | . | .
CCOC(=O)NC1(Nc2ccc(Cl)cn2)Oc2ccccc2O1 | ? | 6.3µM* | . | . | . | .
CC(=O)c1ccc(N2CCN(c3ccc(C(N)=O)cc3[N+](=O)[O-])CC2)cc1 | -37% | . | -4% | -4% | -23% | 25%
Cc1ccc(NC(=O)CCS(=O)(=O)c2ccc3nc(C)sc3c2)c(C)c1 | -3% | -1%[59 µM] | 9% | . | 6% | 43%

Screens: PubChem, National Center for Advancing Translational Sciences (NCATS)
